# Only a selection was taken, and hits are over-represented in it overall.
# Dicer inh: inhibitors of Dicer pre-microRNA processing, primary screen, biochemical, cat-ELCCA, chemiluminescence; cat-ELCCA pre-miR-21 Dicer processing; stronger effect = higher value; hit rate 6% among 47,000; z-score at 25 µM; in the data active = z-score above about 3, passing the limit was not always enough;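 also: plate controls were vehicle for no effect and no enzyme for full effect; higher signal means more uncleaved substrate so more Dicer inhibition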
# Numbers without * were called inactive.
SMILES,Dicer inh
COC(=O)COc1cc(Br)c(C2C(C#N)=C(N)Oc3c2ccc2ccccc32)cc1OC (centres undefined),-0.16
Clc1ccccc1CN1CCN(Cc2c[nH]c3ccccc23)CC1,4.48*
CC(C)c1ccc(C2Oc3ccccc3C=C2[N+](=O)[O-])cc1 (centres undefined),0.94
CC(=O)Nc1ccc(NC(=O)c2ccccc2C(=O)O)cn1,-1.4
COc1ccc(O)c(C2=NN3C(C2)c2cccc(OC)c2OC3c2ccc(F)cc2)c1 (centres undefined),1.36
O=C1C2C3c4ccccc4C(c4ccccc43)C2C(=O)N1c1ccc(Cl)c(Cl)c1 (centres undefined),1.05
Nc1nc(-c2ccncc2)nc2sc3c(c12)CCCCC3,4.1*
CCOC(=O)c1cnc2c(-c3ccccc3)c(C(F)(F)F)sc2c1OCC,-0.56
COc1ccc(C2=Nc3cccc4cccc(c34)N2)cc1,0.66
COc1ccc(Nc2cc(C)nc(N3CCOCC3)n2)cc1,6.72*
CNNC(=S)Nc1ccc(OC)cc1,1.47
CCCCCc1ccc(C(=O)CCC(=O)O)cc1,-0.19
O=C1CSC2=NC3=C(CCc4ccccc43)C(c3ccccc3)N12 (centres undefined),-1.45
Cc1ccc(-n2c(=O)[nH]c3c(oc4nc(-c5ccccc5)cc(-c5ccccc5)c43)c2=O)cc1,2.25
CCOc1cc(/C=N/NC(=O)CC#N)ccc1O,-0.37
N#Cc1nc(-c2ccc(F)cc2)oc1N1CCOCC1,-0.48
CN(C)c1ccc(C2C(C#N)=C3N=C(N)c4ccccc4N3C3=C2C(=O)CC(C)(C)C3)cc1 (centres undefined),6.9*
CC(C)(C)c1ccc(N2C(=N)SCC2=O)cc1,0.2
CCOC(=O)C1=C(C)NC2=C(C(=O)CC(c3ccccc3)C2)C1c1ccc(C)o1 (centres undefined),1.2
Cc1nc2ccc(N3NOC=C3O)cc2s1,1.21
Cn1ncc2c(N/N=C/c3ccccc3)ncnc21,0.22
O=C(Nc1ccc(Cl)cc1)Nc1ccc2ncccc2c1,2.23
COc1ccc(NC(c2ccccn2)c2ccc3cccnc3c2O)cc1 (centres undefined),3.12*
c1ccc(-c2nc3c4c5c(sc4ncn3n2)CCCC5)cc1,1.22
ON(Cc1cccc(C(F)(F)F)c1)Cc1cccc(C(F)(F)F)c1,16.5
SMILES,Dicer inh
CC(C)(C)SC(=S)SCC(=O)c1ccc(Cl)cc1,-2.66
CCSCCOC(=O)C1=C(C)NC2=C(C(=O)CCC2)C1c1ccc(OC)c(Br)c1 (centres undefined),2.2
CCN(CC)CC#Cc1cccc(C)c1,5.02*
O=S(=O)(c1ccc(Cl)cc1)n1cc2c(n1)CCOC2,-0.47
CSc1nc2ccc([N+](=O)[O-])cc2s1,-0.26
O=c1nc(Nc2ccc(OC(F)(F)F)cc2)c2ccccc2o1,0.39
FC(F)(F)c1cc(Cl)c2nsnc2c1,4.46*
N#C/C(=C\Nc1ccc(Cl)cn1)S(=O)(=O)c1ccc(Cl)cc1,1.2
CC1=C(C(=O)OCC(C)C)C(c2cccc(F)c2)C2=C(CC(c3ccccc3)CC2=O)N1 (centres undefined),1.12
Cc1cc(NC(=O)CC(C)(C)CC(=O)O)n(C)n1,-0.79
O=c1oc2cc(S(=O)(=O)N3CCCC3)ccc2c2ccc(S(=O)(=O)N3CCCC3)cc12,3.49*
Cn1c(-c2cccc(Br)c2)cnc1NCc1ccccc1F,2.47
Cc1ccc(-c2cc3ncc(C(=O)c4cc(C)ccc4O)cn3n2)cc1,-0.53
COC(=O)c1ccc(CN(C)C)o1,5.79*
COC(=O)c1cc(C)nc(Sc2ccccc2NC(=O)c2ccc(Cl)cc2)n1,-2.07
COc1ccc(-c2cc(C(F)(F)F)n3nc(-c4ccc(Cl)cc4)cc3n2)cc1,-0.12
CCOC(=O)c1c(NC(=O)C(C)Oc2ccc(OC)cc2)sc2c1CCC(C)C2 (centres undefined),2.72
Cc1ccc(Cn2c(Oc3ccc(Cl)cc3Cl)nc3c2c(=O)n(C)c(=O)n3C)cc1,-1.62
COC(=O)c1c(C)n(S(C)(=O)=O)c2ccc(N(C(=O)c3ccco3)S(C)(=O)=O)cc12,-0.07
Cc1onc(-c2ccccc2)c1C(=O)NCCNC(=O)c1c(-c2ccccc2)noc1C,1.2
O=C(CSc1ncccn1)c1ccc(O)c(O)c1,4.19*
Sc1oc(-c2ccccc2)cc1C=Nc1ccccc1Cl,1.52
Nc1nc(-c2ccc(OCc3ccc(F)cc3)cc2)cs1,-1.54
